Screens deposited in PubChem by Broad Institute.
Compounds with a hit are over-represented: about 2.3% of the library has one in this group of screens.
Pf Dd2 inh: blocks growth of Plasmodium falciparum Dd2 parasites. P. falciparum Dd2 growth, SYBR Green, 72 h; stronger effect = lower value. activity change, % at 10 µM. 94,000 compounds, 2.3% hits; in the data active means activity change below about -80%; inconclusive means no clear call, values can overlap the other calls
C diff growth: inhibitors of Clostridium difficile growth; growth activity, negative = inhibition, % at 16 µg/mL (by protocol); 86,000 compounds, 0.25% hits; Clostridium difficile clinical isolate growth, OD600, 24 h; stronger effect = lower value;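 active means mean growth activity at or below -80% and every replicate also at or below -80%; inconclusive means mean at or below -80% but some replicate above -80%; inactive means mean growth activity above -80%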
Hits are given with their value; n = inactive; u = inconclusive; x = no result shown; ! = repeats disagree.

SMILES	Pf Dd2 inh	C diff growth
C[C@H](CO)N1C[C@H](C)[C@@H](CN(C)C(=O)Nc2ccc(C(F)(F)F)cc2)OCCCC[C@H](C)Oc2ccc(NC(=O)Cc3ccccc3)cc2C1=O	-84.6	n
C[C@@H]1CN([C@H](C)CO)C(=O)Cc2cc(NC(=O)c3ccncc3)ccc2O[C@@H]1CN(C)Cc1ccc(C(=O)Nc2ccccc2N)cc1	n	n
C[C@@H]1CCCCO[C@H](CN(C)S(=O)(=O)c2cccs2)[C@@H](C)CN([C@H](C)CO)C(=O)c2cc(NC(=O)NC3CCCCC3)ccc2O1	n	n
C[C@H](CO)N1C[C@H](C)[C@H](CN(C)Cc2ccc(C(=O)Nc3ccccc3N)cc2)Oc2ccc(NC(=O)Nc3ccc4c(c3)OCO4)cc2C1=O	n	n
COc1ccccc1CN1C[C@@H]2N[C@H](C1)[C@@H]2c1ccc(-c2cccnc2)cc1	-87	n
C[C@H]1CN([C@@H](C)CO)C(=O)Cc2cc(NC(=O)C3CC3)ccc2O[C@H]1CN(C)Cc1ccc(C(F)(F)F)cc1	-80.4	n
CC=Cc1ccc2n(c1=O)C[C@@H]1[C@@H](CO)[C@H](C(=O)N[C@H](C)c3ccccc3)[C@H]2N1Cc1ccccc1 (mixture of isomers)	n	n
Cc1ccc(S(=O)(=O)Nc2ccc3c(c2)C(=O)N([C@@H](C)CO)C[C@@H](C)[C@@H](CN(C)C(=O)Nc2cccc4ccccc24)OCCCC[C@H](C)O3)cc1	-84	n
C[C@H](CO)N1C[C@H](C)[C@@H](CN(C)C(=O)Nc2cccc3ccccc23)Oc2ccc(NC(=O)Cc3cn(C)c4ccccc34)cc2C1=O	-87	x
CNC(=O)C[C@@H]1CC[C@@H]2[C@H](COc3ccc(NC(=O)Nc4cccc(F)c4)cc3C(=O)N2C)O1	n	n
COc1ccc(CN(C)C[C@H]2OCCCC[C@@H](C)Oc3ccc(NS(=O)(=O)c4ccc(OC)cc4)cc3C(=O)N([C@H](C)CO)C[C@H]2C)cc1	-87.0	n
COc1ccc(S(=O)(=O)N(C)C[C@@H]2Oc3cc(C#CC4CCCCC4)ccc3S(=O)(=O)N([C@@H](C)CO)C[C@H]2C)cc1	-84	x
C[C@@H]1CN([C@H](C)CO)C(=O)c2cc(NC(=O)Nc3cccc4ccccc34)ccc2O[C@@H](C)CCCCO[C@@H]1CN(C)S(=O)(=O)c1ccccc1	-93	n
C[C@@H]1CN([C@@H](C)CO)C(=O)c2cccc(NC(=O)C3CC3)c2O[C@@H]1CN(C)C(=O)NC1CCCCC1	n	n
C[C@H](NC(=O)[C@H]1[C@H](CO)[C@H]2Cn3c(ccc(-c4cccnc4)c3=O)[C@@H]1N2C)c1ccccc1	n	n
CN1CCN(C(=O)C[C@@H]2C[C@@H]3c4cc(NC(=O)Nc5ccc(C(F)(F)F)cc5)ccc4O[C@@H]3[C@H](CO)O2)CC1	n	n
C[C@H](CO)N1C[C@H](C)[C@H](CN(C)Cc2cccnc2)Oc2cc(/C=C/c3ccccc3)ccc2S1(=O)=O	n	n
C[C@@H]1CN([C@H](C)CO)C(=O)c2cc(NS(=O)(=O)c3ccc(Cl)cc3)ccc2O[C@@H](C)CCCCO[C@H]1CN(C)C(=O)Nc1ccccc1	n	n
Cc1ccccc1-c1ccc([C@H]2[C@@H](CO)N3CCCCN(C(=O)Nc4cccc(F)c4)C[C@@H]23)cc1	n	n
C[C@@H]1CCCCO[C@H](CN(C)C(=O)c2ccccc2)[C@@H](C)CN([C@@H](C)CO)C(=O)c2cc(NC(=O)NC3CCCCC3)ccc2O1	n	n
Cc1cccc(-c2ccc(C3[C@@H]4CN(Cc5ccccc5)C[C@H]3N4)cc2)c1 (stereo partly drawn)	n	n
C[C@@H]1CN([C@H](C)CO)C(=O)c2cccc(NC(=O)c3cnccn3)c2O[C@H]1CN(C)S(=O)(=O)c1cccs1	n	n
C[C@@H]1CN([C@@H](C)CO)C(=O)Cc2cc(NC(=O)c3ccncc3)ccc2O[C@@H]1CN(C)Cc1ccc(C(=O)Nc2ccccc2N)cc1	-85	n
C[C@H]1CCCCO[C@H](CN(C)S(=O)(=O)c2ccc(Cl)cc2)[C@@H](C)CN([C@@H](C)CO)C(=O)c2cc(NS(=O)(=O)c3ccccc3)ccc2O1	-89.7	n
O=C(NCCc1ccncc1)[C@H]1N[C@H]2c3ccc(/C=C/c4ccccc4)c(=O)n3C[C@H]2[C@@H]1CO	x	n
SMILES	Pf Dd2 inh	C diff growth
O=C(N[C@@H]1C[C@@H]2O[C@H](CO)CC[C@@H]2O[C@@H]1CCc1ccc(C#Cc2ccccc2)cc1)c1ccccn1	n	n
COc1ccc2c3c(n(C)c2c1)[C@H](CO)N(C(=O)Nc1ccc(F)cc1)CC31CCN(C(=O)c2ccc3c(c2)OCO3)CC1	-88	n
C[C@@H]1CCCCO[C@@H](CN(C)C(=O)Nc2cccc3ccccc23)[C@@H](C)CN([C@H](C)CO)C(=O)c2cc(NC(=O)Cc3ccccc3)ccc2O1	-84	n
C[C@H]1CCCCO[C@@H](CN(C)C(=O)Nc2ccccc2)[C@@H](C)CN([C@@H](C)CO)C(=O)c2cc(NC(=O)Cc3ccccc3)ccc2O1	n	x
O=C(Nc1ccc(F)cc1)N1CCCCN2[C@H](CO)[C@H](c3ccc(C#Cc4ccccc4)cc3)[C@@H]2C1	-83	n
Cc1ccc(S(=O)(=O)N(C)C[C@@H]2OCCCC[C@@H](C)Oc3ccc(NC(=O)CCCCCC(=O)Nc4ccccc4N)cc3C(=O)N([C@H](C)CO)C[C@@H]2C)cc1	x	n
COc1ccc2c3c([nH]c2c1)[C@H](CO)N(Cc1cccnc1)CC31CN(C(=O)c2cccnc2)C1	n	n
Cc1ccc(S(=O)(=O)Nc2ccc3c(c2)C(=O)N([C@H](C)CO)C[C@H](C)[C@@H](CN(C)C(=O)Nc2cccc4ccccc24)OCCCC[C@H](C)O3)cc1	n	n
C[C@H](CO)N1C[C@H](C)[C@@H](CN(C)S(=O)(=O)c2ccccc2)OCCCC[C@H](C)Oc2ccc(NC(=O)Nc3cccc4ccccc34)cc2C1=O	n	n
CCC(=O)N[C@H]1CC[C@H](CC(=O)NCc2ccccc2OC)O[C@H]1CO	n	n
CN(C)CCCNC(=O)C[C@H]1CC[C@@H]2[C@@H](COc3ccc(NC(=O)c4cccc(F)c4)cc3C(=O)N2C)O1	n	n
C[C@@H]1CN([C@@H](C)CO)C(=O)c2cccc(NC(=O)c3nc4ccccc4s3)c2O[C@H]1CN(C)C(=O)Nc1cccc2ccccc12	-94	x
CCS(=O)(=O)N1CC2(CN(Cc3ccc4c(c3)OCO4)[C@@H](CO)c3[nH]c4cc(OC)ccc4c32)C1	n	n
C/C=C/c1ccc([C@H]2[C@@H](CO)N(CC3CCCC3)C23CN(C(=O)CC)C3)cc1	n	n
O=C(Nc1cccc(F)c1)N1CCCCN2[C@@H](CO)[C@@H](c3ccc(-c4ccccc4F)cc3)[C@@H]2C1	n	-98
Cc1noc(C)c1NC(=O)N[C@H]1CC[C@@H](CC(=O)N2CCCCC2)O[C@@H]1CO	n	n
COc1ccc2c3c([nH]c2c1)[C@@H](CO)NCC31CCN(S(=O)(=O)c2cccs2)CC1	n	n
COc1ccc2c3c([nH]c2c1)[C@@H](CO)NCC31CN(C(=O)c2ccccc2)C1	n	n
C[C@@H]1CN([C@H](C)CO)C(=O)c2c(c3ccccc3n2C)-c2ccccc2CO[C@@H]1CN(C)C(=O)Nc1cccc(F)c1	n	x
O=C(C1CCCC1)N1CCCCN2[C@H](CO)[C@@H](c3ccc(-c4cccc(F)c4)cc3)[C@H]2C1	n	n
COc1ccc2c3c([nH]c2c1)[C@H](CO)NCC31CCN(C(=O)C2CCOCC2)CC1	n	n
CC=Cc1ccc2n(c1=O)C[C@@H]1[C@@H](CO)[C@H](C(=O)N3CCCCC3)[C@H]2N1Cc1ccccn1 (mixture of isomers)	x	n
